High-throughput results deposited in PubChem by several laboratories.
MOR-DOR inv ag-1 = inverse agonists of human mu-delta opioid receptor heterodimerization; inhibition, % at 9.3 µM; cell-based MOR-DOR heterodimer luminescence, inverse agonism; AID 504357; P35372+P41143; hit rate 0.21% among 340,000; in the data active = inhibition above about 22%, passing the limit was not always enough;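 also: 0% = cells with DMSO and 100% = wells without cells with DMSO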
V-ATPase pHluor = regulators of yeast V-ATPase proton transport. response, % at 10 µM. hit rate 0.37% among 350,000. S. cerevisiae, pHLuorin cytosolic pH fluorescence; in the data active = response mostly above about 7.3%, no sharp cut-off; inactive = mostly below about 5.4%; also: actives read high
HTR5A inv ag = inverse agonist of human HTR5A in OPRM1-OPRD1 counter-screen | inhibition, % at 9.3 µM | hit rate 0.083% among 340,000 | HTR5A cell line, luminescence, inverse agonism | P47898; in the data active = inhibition mostly above about 23%, no sharp cut-off; inactive = mostly below about 18%;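 also: 0% = cells with DMSO and 100% = no-cell wells with DMSO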
Target sequence (P47898 whole entry, looked up): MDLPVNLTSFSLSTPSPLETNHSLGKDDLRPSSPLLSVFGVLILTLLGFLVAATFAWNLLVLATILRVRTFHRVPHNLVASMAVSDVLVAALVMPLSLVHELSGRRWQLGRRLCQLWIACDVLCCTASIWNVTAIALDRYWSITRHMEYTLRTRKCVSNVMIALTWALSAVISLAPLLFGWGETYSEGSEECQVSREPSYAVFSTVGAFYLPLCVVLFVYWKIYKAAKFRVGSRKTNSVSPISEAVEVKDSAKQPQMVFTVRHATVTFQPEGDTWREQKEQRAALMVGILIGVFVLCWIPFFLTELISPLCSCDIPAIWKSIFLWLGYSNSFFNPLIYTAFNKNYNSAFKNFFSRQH
beta cell repl = MIN6 beta-cell proliferation induction | MIN6 cells proliferation, ATPlite luminescence, 48 h; cells starved in 0.2% serum; 100% = growth in 10% serum | proliferation, % at 10 µM | hit rate 0.29% among 330,000 | AID 2380;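 active = compounds whose signal lies at least 3.5 SD above the mean of all wells on their plate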;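 also: 0% = DMSO-treated cells in low-serum medium and 100% = 10% serum control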
MOR-DOR ag-1 = agonists of human mu-delta opioid receptor heterodimerization. P35372+P41143. cells, OPRM1-OPRD1 heterodimerization, luminescence. activation, % at 9.3 µM. hit rate 0.3% among 340,000. AID 504326;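 also: 0% = vehicle-treated cells and 100% = reference agonist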
HTR5A ag ctr = counter-screen for OPRM1-OPRD1 agonists: human HTR5A agonism; AID 504692; P47898; activation, % at 9.3 µM; hit rate 0.61% among 340,000; HTR5A agonist assay, luminescence, cell-based; in the data active = activation mostly above about 9.5%, no sharp cut-off; inactive = mostly below about 7.6%;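 also: 0% = cells with vehicle only and 100% = reference agonist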
MOR-DOR inv ag-2 = counter-screen for HTR5A inverse agonists: OPRM1-OPRD1 heterodimerization inverse agonism. shares compounds with HTR5A inv ag. 190 tested, under 10 active. U2OS counter-screen cells, complementation luminescence. AID 504912. inhibition, % at 9.3 µM; call rule not given here;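 also: 0% = cells with DMSO and 100% = wells without cells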
HTR5A inv confrm = HTR5A (human) inverse agonism, confirmation | shares compounds with HTR5A inv ag | HTR5A-expressing cells, luminescence | inhibition, % at 9.3 µM | 190 tested, under 10 active; call rule not given here;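 also: 0% = cells with DMSO and 100% = no cells with DMSO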
MOR-DOR ag-2 = counter-screen for HTR5A agonists: OPRM1-OPRD1 heterodimerization agonism; shares compounds with HTR5A ag ctr; U2OS counter-screen cells, complementation luminescence, 3 h; activation, % at 9.3 µM; hit rate 13% among 800; AID 504913
HTR5A ag confirm = confirmation of human HTR5A agonists; shares compounds with HTR5A ag ctr; HTR5A agonist cell assay, luminescence; activation, % at 9.3 µM; hit rate 17% among 800; AID 504915; in the data active = activation above about 17%;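 also: 0% = cells with vehicle only and 100% = full reference agonist response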
Numbers without * were called inactive; i = inactive; / = no result shown. Compounds with a hit are over-represented: about 1.7% of the library has one in this group of screens. Rule as the data show it, unless noted: active = activation above about 18%; inactive = the rest.

SMILES	MOR-DOR inv ag-1	V-ATPase pHluor	HTR5A inv ag	beta cell repl	MOR-DOR ag-1	HTR5A ag ctr	MOR-DOR inv ag-2	HTR5A inv confrm	others
CC(=O)N1CCc2c(sc(NC(=O)c3ccc([N+](=O)[O-])o3)c2C#N)C1	-40	2	32*	/	6	-13	24	-5
Cc1nc(SCC(=O)NCC2CCCO2)c2c3c(sc2n1)CCCC3 (stereo not drawn)	1	0	1	1	0	0	/	/
COc1ccc(S(=O)(=O)/N=C2/C=CC(=O)C(C)=C2C)cc1	-44	-1	-33	-1	10	12	/	/
Cc1ccc(-n2ncc(Cl)c2C(=O)NC2CC2)cc1	1	-1	10	0	0	-4	/	/
OCC[C@@H]1C[C@H](O)[C@@H](O)[C@@]2(OCCCc3ccccc32)O1	0	-2	44*	-3	0	-17	-5	3
O=C(CSC1=N/C(=C/c2ccc(Cl)c(Cl)c2)C(=O)N1c1ccccc1F)NC1CC1	8	5	37*	0	-1	-1	-24	14
CN(C)/C=C1/N=C(c2ccccc2)OC1=O	3	4	-6	-1	-1	2	/	/
Cc1ccc(CN2C(=O)C(CC(C)C)Nc3ncnc(N4CCN(c5ccccn5)CC4)c32)cc1 (stereo not drawn)	14	-5	-7	-7	-2	-5	/	/
N#CCCN(/N=C/c1cccnc1)C1=NS(=O)(=O)c2ccccc21	11	-2	34*	-1	-2	0	-302	5
Cc1ccc(OCC(=O)NS(=O)(=O)c2ccc(Cl)cc2)cc1	10	0	4	6	-2	6	/	/
Oc1cccc2ccc(/C=C/c3ccccc3Cl)nc12	9	-3	62*	-5	-2	-17	-13	47*
OCCCN=c1cc(-c2ccccc2)oc2ccc(Cl)cc12	12	-1	12	-1	-2	-2	/	/
CCOc1cc(/C=C2\CCC/C(=C\c3cc(Cl)c(O)c(OCC)c3)C2=O)cc(Cl)c1O	13	-1	46*	-4	-3	-21	i	-20
O=C(N/N=C/c1ccc(OCc2ccc(F)cc2)cc1)c1ccccc1	-24	-1	1	-3	5	0	/	/
Cc1ccc(/C=C/c2nnc(-c3ccc(C)cc3)o2)cc1	-13	-1	42*	-1	2	-18	-42	-199
COC(=O)c1[nH]c2ccccc2c1NC(=O)C(C)N1CC(C)OC(C)C1 (stereo not drawn)	/	3	/	0	/	/	/	/
CCOC(=O)c1c(N)n(C2CC(C)(C)NC(C)(C)C2)c2nc3ccccc3nc12	18	/	37*	-1	-3	3	-15	1
CCOc1ccccc1NC(=S)N(CCOC)C1CCN(C(C)=O)CC1	5	-4	12	-2	-1	15*	/	/	MOR-DOR ag-2=3;HTR5A ag confirm=-1
O=C(NNc1ccc([N+](=O)[O-])cn1)Nc1ccc(N=Nc2ccccc2)cc1	-14	-2	36*	/	3	-9	-45	18
COc1ccc(CCNC(=O)C(=O)N2CCCC2)cc1OC	-1	-5	9	-3	0	0	/	/
CN(C)S(=O)(=O)c1ccc(Cl)c(C(=O)OCC(=O)NC(=O)NC2CCCC2)c1	-8	5	96*	4	2	1	-16	14
Cc1cc2n(n1)C(c1ccc3c(c1)OCO3)Nc1c(C)cccc1-2 (stereo not drawn)	-13	-3	33*	-2	3	-5	-45	-5
CC(C)C(=O)NCCc1nc(-c2ccccc2Cl)no1	3	-1	38*	-1	0	2	-19	0
Cc1cc2nnc(SCC(=O)NCC3CCCO3)n2c2ccccc12 (stereo not drawn)	16	-3	13	-2	-3	-5	/	/
CCOc1cccc(/C=C/c2ccc3cccc(O)c3n2)c1OC	3	0	53*	-6	-1	-15	0	-7
SMILES	MOR-DOR inv ag-1	V-ATPase pHluor	HTR5A inv ag	beta cell repl	MOR-DOR ag-1	HTR5A ag ctr	MOR-DOR inv ag-2	HTR5A inv confrm	others
CSc1ccc(/C=N/n2c(Cc3ccc(Br)cc3)n[nH]c2=S)cc1	-30	0	32*	-6	6	-13	-39	13
CC(=O)Nc1ccc(N2C(=O)CSC2c2ccccc2)cc1 (stereo not drawn)	3	3	3	-2	-1	-1	/	/
O=C(C[n+]1ccccc1)N/N=C/c1cc(Br)cc(Br)c1O	25	3	41*	-6	-6	-12	5	34
COc1ccc(NC(=O)CN(C)S(=O)(=O)c2ccc(Cl)cc2)cn1	-6	0	0	-2	2	0	/	/
COc1ccc(N2CCN(C(=O)c3ccc(Br)o3)CC2)cc1	2	1	7	-1	0	-5	/	/
O=C1C=CC(=C(c2ccc(O)cc2)c2ccc(O)cc2)C=C1	19	0	42*	-8	-5	-15	i	-10
CN(c1ccccc1)S(=O)(=O)c1cccc(NC(=O)CC(C)(C)C)c1	-16	-2	-9	0	3	10	/	/
CC(=O)NC1=NN(C(C)=O)C(c2ccco2)S1 (stereo not drawn)	-6	-4	-7	0	1	3	/	/
O=C(/C=C/c1cccs1)Nc1ccncc1	7	-3	15	-3	-1	-6	/	/
CCOC(=O)c1sc2nc[nH]c(=O)c2c1C	15	-50	-6	4	-3	2	/	/
C=CCn1c(Br)nc2c1c(=O)[nH]c(=O)n2C	-1	-2	-47	-3	0	18*	/	/	MOR-DOR ag-2=-1;HTR5A ag confirm=-1
Cc1ccc(CNC(=O)C2CCCN2C(=O)Nc2ccccc2)cc1 (stereo not drawn)	5	3	13	-1	-1	-4	/	/
COc1cccc(CNC(=O)Cc2ccc(S(=O)(=O)N3CCOCC3)s2)c1	-13	7	38*	0	2	-15	49*	-5
COc1cccc(CNCc2ccccc2Br)c1OC	1	-5	36*	-3	0	-6	-48	19
O=C(NCc1cccnc1)c1cccc(S(=O)(=O)N2CCCC2)c1	13	1	-10	0	-2	-4	/	/
O=C(NC(c1ccc(Cl)cc1)c1c(O)ccc2ccccc12)c1ccccc1 (stereo not drawn)	9	-5	-3	/	-2	-1	/	/
COc1ccc(CN2C(=O)C(=O)N(CC(N)=O)C2=O)cc1	0	2	10	-3	0	-4	/	/
